These results are taken from the supplement of paper PMC10849652.

Structures are written as SMILES. Of roughly 7,900 targets only a part is listed; those with a hit were picked by preference. About 0.6% of all pairs of compound and target were hits. A number with no mark means an inactive call.

Assay in all cases: log2 fold change, soluble protein after heating vs DMSO (PISA); higher = thermal stabilisation; K562 cells, 10 uM, 30 min; active = over 0.2 and 3.5 SD of the protein, either way, in both replicates (recomputed)
In assay [1] the target is AAGAB (UniProt Q6PD74). An outline of the steps:
(§1)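 Soluble protein was quantified by TMTpro 16plex LC-MS/MS after channel sums were equalised. It was obtained as the supernatant after 21,000xg for 90 min from pooled aliquots of K562 cells (2×10^6 cells/mL, 10 μM compound, 30 min) heated for 3 min across 48°C-58°C and extracted in PBS with 0.5% NP-40 at 4°C. Thermal stability values are relative to control samples and come from duplicates. They are given as log2 fold changes.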

Assay [2] has as its target AAK1 (UniProt A0A096LP25). An outline of the steps:
as §1

Assay [3] concerns the target AAK1 (UniProt Q2M2I8). The gist of the method: as §1

Chain of AAGAB (Q6PD74 whole entry, looked up): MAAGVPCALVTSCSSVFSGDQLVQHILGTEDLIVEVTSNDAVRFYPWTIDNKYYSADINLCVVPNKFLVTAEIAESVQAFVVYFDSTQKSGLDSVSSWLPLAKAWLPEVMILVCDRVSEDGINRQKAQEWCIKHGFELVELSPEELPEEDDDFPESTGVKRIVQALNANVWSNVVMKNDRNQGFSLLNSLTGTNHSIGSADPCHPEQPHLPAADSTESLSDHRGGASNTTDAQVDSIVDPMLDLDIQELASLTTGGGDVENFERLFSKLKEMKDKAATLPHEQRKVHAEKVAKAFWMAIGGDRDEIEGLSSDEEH
Chain of AAK1 (UniProt Q2M2I8) (Q2M2I8 whole entry, looked up): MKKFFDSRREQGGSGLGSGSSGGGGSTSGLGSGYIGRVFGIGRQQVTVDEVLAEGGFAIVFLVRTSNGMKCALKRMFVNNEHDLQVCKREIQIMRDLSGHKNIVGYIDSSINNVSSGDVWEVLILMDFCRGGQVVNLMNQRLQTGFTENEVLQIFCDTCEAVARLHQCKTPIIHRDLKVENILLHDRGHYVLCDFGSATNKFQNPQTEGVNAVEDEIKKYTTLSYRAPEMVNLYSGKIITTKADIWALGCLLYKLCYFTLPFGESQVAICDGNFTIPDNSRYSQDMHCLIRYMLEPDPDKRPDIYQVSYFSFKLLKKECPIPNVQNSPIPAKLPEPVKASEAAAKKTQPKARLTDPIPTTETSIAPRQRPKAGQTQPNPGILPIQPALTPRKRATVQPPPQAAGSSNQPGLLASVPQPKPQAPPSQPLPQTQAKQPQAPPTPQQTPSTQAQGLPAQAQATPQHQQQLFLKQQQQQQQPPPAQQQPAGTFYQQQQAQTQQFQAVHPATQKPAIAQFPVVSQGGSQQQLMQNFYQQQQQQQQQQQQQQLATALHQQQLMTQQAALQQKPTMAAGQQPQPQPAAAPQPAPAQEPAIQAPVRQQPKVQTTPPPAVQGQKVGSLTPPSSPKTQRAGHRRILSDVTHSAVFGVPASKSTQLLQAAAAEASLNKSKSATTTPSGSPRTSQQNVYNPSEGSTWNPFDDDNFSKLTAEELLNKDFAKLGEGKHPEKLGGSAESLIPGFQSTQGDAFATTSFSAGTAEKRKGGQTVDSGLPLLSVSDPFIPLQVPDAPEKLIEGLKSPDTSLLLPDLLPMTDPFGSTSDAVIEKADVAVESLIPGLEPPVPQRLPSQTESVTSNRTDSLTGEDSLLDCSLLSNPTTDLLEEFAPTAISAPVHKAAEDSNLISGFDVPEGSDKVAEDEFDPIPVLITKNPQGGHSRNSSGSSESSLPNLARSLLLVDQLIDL

Regarding `CN1CCN(CCOc2cc(OC3CCOCC3)c3c(Nc4c(Cl)ccc5c4OCO5)ncnc3c2)CC1` [saracatinib], the log2 fold change is 0.168 in assay [1], 0.147 in assay [2] and 0 in assay [3].
For `CCCCN(Cc1ccc(C(=O)NO)cc1)C(=O)Nc1ccccc1` [Nexturastat A] the same measures were 0.109, 0.068 and -0.021.
Taken in the same sequence, the figures for `CCN(CCCOc1ccc2c(Nc3cc(CC(=O)Nc4cccc(F)c4)[nH]n3)ncnc2c1)CCOP(=O)(O)O` [barasertib] were 0.068, -0.004 and -0.034.
Taken in the same sequence, the figures for `CON(C)C(=O)N1N=C(c2cc(F)ccc2F)S[C@@]1(CCCN)c1ccccc1` [filanesib] were 0.041, -0.01 and -0.108.
For `CC(C)C[C@@H](C=O)NC(=O)[C@H](CC(C)C)NC(=O)[C@H](CC(C)C)NC(=O)OCc1ccccc1`, the log2 fold change in assay [1] is 0; in assay [2], 0.065; in assay [3] it was -0.061.
For `CN1CCN(c2nc(C3=C(c4c[nH]c5ccccc45)C(=O)NC3=O)c3ccccc3n2)CC1` [sotrastaurin] the same measures were 0.007, -0.005 and -0.196.
With `CN1CCC(CNc2ccc3ncc(-c4cccc(OC(F)(F)F)c4)n3n2)CC1`, the log2 fold change in assay [1] was -0.228; in assay [2], 0.332; in assay [3] it was 0.27.
For `CN(CCOc1ccc(C[C@@H]2SC(=O)NC2=O)cc1)c1ccccn1` (racemic) [rosiglitazone] the same measures were 0.029, 0.107 and 0.04.
Taken in the same sequence, the figures for `Cn1cc(-c2ccc3c(c2)CCN3C(=O)Cc2cccc(C(F)(F)F)c2)c2c(N)ncnc21` were -0.197, -0.05 and -0.011.
For `Cc1ccc2c(=O)c3ccccc3n(CCCN)c2c1C` the same measures were -0.003, -0.044 and -0.017.
In the case of `Cc1ccc(NC(=O)c2cccc(C(C)(C)C#N)c2)cc1Nc1ccc2ncn(C)c(=O)c2c1`, the log2 fold change was -0.153 in assay [1], -0.131 in assay [2] and 0.01 in assay [3].
Taken in the same sequence, the figures for `NC1(c2ccc(-c3nc4ccn5c(=O)[nH]nc5c4cc3-c3ccccc3)cc2)CCC1` were -0.174, 0.048 and -0.027.
Taken in the same sequence, the figures for `O=C(CCCCCCNC(=O)c1cnc(N(c2ccccc2)c2ccccc2Cl)nc1)NO` [citarinostat] were 0.024, -0.014 and -0.015.
For `Cc1ccc(C(=O)N(CCCN)[C@@H](c2nc3cc(Cl)ccc3c(=O)n2Cc2ccccc2)C(C)C)cc1` [ispinesib] the same measures were -0.017, 0.011 and 0.091.
Regarding `Nc1ccccc1NC(=O)c1ccc(CNC(=O)OCc2cccnc2)cc1` [entinostat], the log2 fold change was 0.004 in assay [1], -0.061 in assay [2] and -0.015 in assay [3].
For `Cc1ncc(-c2ccnc(Nc3ccc(S(C)(=O)=O)cc3)n2)n1C(C)C` the same measures were 0.008, 0.028 and 0.219.
Taken in the same sequence, the figures for `Cn1cc(-c2ccc3nnc(C(F)(F)c4ccc5ncccc5c4)n3n2)cn1` were -0.121, -0.079 and -0.086.
Taken in the same sequence, the figures for `COc1cc(C(=O)O)ccc1NC(=O)[C@@H]1N[C@@H](CC(C)(C)C)[C@](C#N)(c2ccc(Cl)cc2F)[C@H]1c1cccc(Cl)c1F` [idasanutlin] were -0.053, -0.077 and -0.129.
As for `CC(C)c1cnn2c(NCc3ccccc3)cc(NCCCCCCN)nc12`, the log2 fold change is -0.099 in assay [1], -0.145 in assay [2] and -0.043 in assay [3].
Taken in the same sequence, the figures for `CC(=O)c1cnc2ccc(-c3cc(Cl)c(O)c(Cl)c3)nc2c1N[C@H]1CC[C@H](CN(C)C)CC1` were 0.077, 0.319 and 0.366.
Turning to `CS(=O)(=O)c1ccc(-c2cnc(N)c(C(=O)Nc3ccccc3)n2)cc1`, the values for the log2 fold change in assay [1], in assay [2] and in assay [3] were 0.097, 0.138 and 0.043, respectively.
For `C#Cc1cccc(Nc2ncnc3cc(OCCOC)c(OCCOC)cc23)c1` [erlotinib] the same measures were 0.251, 0.043 and -0.028.
For `O=C1NC(=O)/C(=C\c2ccc3nccnc3c2)S1` the same measures were 0.027, 0.107 and 0.033.
For `CO[C@H]1C[C@@H]2CC[C@@H](C)[C@@](O)(O2)C(=O)C(=O)N2CCCC[C@H]2C(=O)O[C@H]([C@H](C)C[C@@H]2CC[C@H](n3cnnn3)[C@H](OC)C2)CC(=O)[C@H](C)/C=C(\C)[C@@H](O)[C@@H](OC)C(=O)[C@H](C)C[C@H](C)/C=C/C=C/C=C/1C` [zotarolimus] the same measures were -0.093, -0.095 and -0.004.
On to `C=CC(=O)N1CCC[C@@H](n2nc(-c3ccc(Oc4ccccc4)cc3)c3c(N)ncnc32)C1` [ibrutinib], for which the log2 fold change is 0.026 in assay [1], 0.074 in assay [2] and 0.051 in assay [3].
For `CCn1cc(-c2ccnc3[nH]c(-c4cccc(CN(C)C)c4)cc23)c(-c2ccc(NC(=O)N(C)C)cc2)n1` the same measures were -0.018, -0.031 and -0.141.
For `Cc1cccc(-c2[nH]c(C(C)(C)C)nc2-c2ccc3nccnc3c2)n1` the same measures were -0.036, 0 and 0.015.
Taken in the same sequence, the figures for `COC(=O)N[C@@H](C)CNc1nccc(-c2cn(C(C)C)nc2-c2cc(Cl)cc(NS(C)(=O)=O)c2F)n1` [encorafenib] were 0.045, 0.033 and -0.047.
For `Cc1ccc(NC(=O)c2ccc(CN3CC[C@H](N(C)C)C3)c(C(F)(F)F)c2)cc1Nc1nccc(-c2cncnc2)n1` [bafetinib], the log2 fold change in assay [1] is -0.046; in assay [2], -0.058; in assay [3] it was -0.016.
For `NC(=O)c1ccc2nc(-c3ccc(Oc4ccc(Cl)cc4)cc3)[nH]c2c1` the same measures were -0.068, 0.02 and 0.005.
For `O=C(Nc1cccc(Nc2ncc(Br)c(NCCc3cnc[nH]3)n2)c1)N1CCCC1`, the results for the log2 fold change in assay [1], in assay [2] and in assay [3] were 0.067, 0.255 and 0.265, respectively.
Taken in the same sequence, the figures for `CCCc1cc(C)[nH]c(=O)c1CNC(=O)c1cc(-c2ccnc(N3CCN(C)CC3)c2)cc2c1cnn2C(C)C` were -0.02, -0.026 and 0.08.
In the case of `O=C(O)c1ccc2c(c1)nc(Nc1cccc(Cl)c1)c1ccncc12` [silmitasertib], the values for the log2 fold change in assay [1], in assay [2] and in assay [3] were 0.071, -0.072 and 0.153, respectively.
Taken in the same sequence, the figures for `Cc1cc(Nc2cc(CN3CCOCC3)c3nc(C)c(Cc4ccc(Cl)cc4F)n3n2)n[nH]1` [gandotinib] were -0.026, 0.103 and 0.091.
In the case of `Cc1cccc(CC(=O)N2CCc3c2ccc(-c2cn(C)c4ncnc(N)c24)c3F)n1`, the figures for the log2 fold change in assay [1], in assay [2] and in assay [3] were 0.016, -0.017 and -0.048, respectively.
For `Cc1ccc(-n2nc(C(C)(C)C)cc2NC(=O)Nc2ccc(OCCN3CCOCC3)c3ccccc23)cc1` [doramapimod] the same measures were 0.017, -0.013 and -0.095.
On to `C[C@H](Nc1ncnc2nc[nH]c12)c1cc2cccc(Cl)c2c(=O)n1-c1ccccc1` [duvelisib], for which the log2 fold change was -0.1 in assay [1], 0.007 in assay [2] and 0.186 in assay [3].
For `CC(C)N(C[C@H]1O[C@@H](n2cnc3c(N)ncnc32)[C@H](O)[C@@H]1O)[C@H]1C[C@@H](CCc2nc3cc(C(C)(C)C)ccc3[nH]2)C1` [pinometostat] the same measures were 0.147, -0.033 and -0.05.
Turning to `Cc1ccc(Sc2cncc3sc(C(N)=O)cc23)cc1`, the log2 fold change is -0.012 in assay [1] and 0.032 in assay [3].
Taken in the same sequence, the figures for `COc1cc2nc(-c3cc(F)ccc3O)nc(N[C@@H]3CNC[C@H]3C(C)(C)O)c2cc1OC` were -0.064 and 0.024.
Take `CCN(CC)Cc1ccc2cc(COC(=O)Nc3ccc(C(=O)NO)cc3)ccc2c1` [givinostat]: the log2 fold change is -0.004 in assay [1], 0.056 in assay [2] and 0.042 in assay [3].
For `O=C(CCCCCCC(=O)Nc1ccccc1)NO` [vorinostat] the same measures were -0.009, -0.007 and 0.074.
For `Fc1ccc(Cl)cc1-c1nc(Nc2ccncc2)c2nccnc2n1` the same measures were 0.079, -0.027 and 0.019.
For `CC(C)(O)CC(=O)NCCn1ccc2ncnc(Nc3ccc(Oc4cccc(C(F)(F)F)c4)c(Cl)c3)c21` the same measures were -0.146, -0.034 and 0.
`Cc1nc(Nc2n[nH]c3c2CN(C(=O)N[C@H](CN(C)C)c2ccccc2)C3(C)C)c2sccc2n1`: the log2 fold change in assay [1] was -0.109; in assay [2], 0.104; in assay [3], 0.158.
In the case of `Cc1cn(-c2cc(NC(=O)c3ccc(C)c(Nc4nccc(-c5cccnc5)n4)c3)cc(C(F)(F)F)c2)cn1` [nilotinib], the log2 fold change in assay [1] is -0.077; in assay [2] it was -0.084; in assay [3], 0.027.
For `Cc1nc(Nc2ncc(C(=O)Nc3c(C)cccc3Cl)s2)cc(N2CCN(CCO)CC2)n1` [dasatinib] the same measures were -0.161, -0.18 and -0.203.
For `NC(=O)c1cnc(N[C@@H]2CCCC[C@@H]2N)nc1Nc1cccc(-n2nccn2)c1` the same measures were -0.028, 0.048 and 0.055.
